Screens from PubChem BioAssay.
A selection: hits, their analogues and other compounds. The true share with any hit is near 11%.
IMPase cell inh: qHTS Assay for Identifying the Cell-Membrane Permeable IMPase Inhibitors | inhibition (IP1 accumulation), % at 46.1 µM | 120,000 tested, under 10 active | CHO-M1 cells, IP1 accumulation, HTRF TR-FRET ratio | AID 901, 2007 | Inositol monophosphatase 1 (Rattus norvegicus), P97697; active = well fitted curve in the direction sought with a large enough effect in the signal ratio, not every such curve was filed as active; inconclusive = small, poorly fitted or top-dose-only effect, or a change in a side signal; inactive = no such curve, though single readings can be large or run the other way; the % refers to the signal ratio;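 note: cells stimulated with carbachol in lithium chloride buffer; plate controls were DMSO basal wells for no effect and reference inhibitor wells for full effect; higher means more IMPase inhibition seen as more IP1 and lower FRET ratio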
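Elevated IP1 in lysates lowers TR-FRET signal (665/620 ratio and 620 channel reported). Cells were CHO-M1, given carbachol (50 uM as added) plus 50mM LiCl, pH 7.4, 30 min, 37C; compounds titrated up to 46 uM; AC50 by Hill equation.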
ALDH1A1 block: qHTS Assay for Inhibitors of Aldehyde Dehydrogenase 1 (ALDH1A1) | 220,000 tested, 7.3% active | Potency, µM (highest dose often 75.3 µM), inactives show at the top dose activity, negative = inhibition, actives largely listed as inhibitors | Purified ALDH1A1, NADH fluorescence, propionaldehyde substrate;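 note: potency is the fitted concentration of half-maximal effect; plate controls were no enzyme wells and a reference inhibitor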
HPGD block: qHTS Assay for Inhibitors of HPGD (15-Hydroxyprostaglandin Dehydrogenase) | purified HPGD, NADH fluorescence kinetic, PGE2 substrate | 15-hydroxyprostaglandin dehydrogenase [NAD(+)] (Homo sapiens), P15428 | 150,000 tested, 4.3% active | Potency, µM, inactives show at the top dose activity change, negative = inhibition, actives largely listed as inhibitors; note: potency is the fitted concentration of half-maximal effect
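NADH formation kinetics: reaction with 30 uM PGE2 and 1 mM NAD+ (final), 20 nM enzyme, Tris-HCl pH 8 with Tween 20, after 15 min compound preincubation at room temperature. Fluorescence change, last versus first of five reads.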
12-hLO inh: qHTS Assay for Inhibitors of 12-hLO (12-human lipoxygenase). Potency, µM (series often up to 57.1 µM), without a hit: at the highest dose activity change, negative = inhibition, most hits filed as inhibitors. 150,000 tested, 0.12% active. Polyunsaturated fatty acid lipoxygenase ALOX12 (Homo sapiens), P18054. purified 12-hLO, xylenol orange hydroperoxide absorbance; active = well fitted curve in the direction sought with a large enough effect; inconclusive = small, poorly fitted or top-dose-only effect, or another doubt; inactive = no such curve, though single readings can be large; an effect the other way counts as inactive or inconclusive; note: potency is the fitted concentration of half-maximal effect; nearly all actives have a fitted effect of over 55% in size
Target sequence (P18054 whole entry, looked up): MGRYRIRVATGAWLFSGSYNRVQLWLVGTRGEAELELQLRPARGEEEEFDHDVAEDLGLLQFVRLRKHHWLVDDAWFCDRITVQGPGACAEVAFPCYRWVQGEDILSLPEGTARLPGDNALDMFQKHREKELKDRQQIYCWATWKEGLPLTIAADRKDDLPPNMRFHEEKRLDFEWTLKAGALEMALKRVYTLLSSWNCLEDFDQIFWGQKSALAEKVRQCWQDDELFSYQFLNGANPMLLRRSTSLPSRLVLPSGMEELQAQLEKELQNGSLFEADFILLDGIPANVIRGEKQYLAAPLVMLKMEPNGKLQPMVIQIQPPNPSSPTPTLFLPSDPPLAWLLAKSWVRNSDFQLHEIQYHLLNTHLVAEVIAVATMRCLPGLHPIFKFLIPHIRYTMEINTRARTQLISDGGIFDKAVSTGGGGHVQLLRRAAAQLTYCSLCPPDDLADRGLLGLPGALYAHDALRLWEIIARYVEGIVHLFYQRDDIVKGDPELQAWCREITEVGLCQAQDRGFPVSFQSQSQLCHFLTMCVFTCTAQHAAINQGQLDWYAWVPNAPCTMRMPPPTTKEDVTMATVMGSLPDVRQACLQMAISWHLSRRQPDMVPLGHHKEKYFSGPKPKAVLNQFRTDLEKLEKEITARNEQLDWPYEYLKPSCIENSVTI
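Hydroperoxide output read as Fe(III)-xylenol orange absorbance, 573-to-405 nm ratio, after 30 min reaction with 40 uM arachidonic acid. Enzyme: 150 nM purified human 12hLO, 15 min compound preincubation; 25 mM Hepes pH 7.0, room temperature.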
PNC assembly inh: High Content Assay for Compounds that inhibit the Assembly of the Perinucleolar Compartment; PC3M PTB-GFP, PNC prevalence imaging, 16 h; stronger effect = lower value; activity change (PNC), negative = inhibition, % at 10 µM; 140,000 tested, 3.1% active; AID 2417, 2010;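 active = readout at or below -70, meaning at least 70% loss of cells showing the perinucleolar compartment, a nuclear body marking cancer cells; inconclusive = readout between -30 and a set limit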;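 note: plate controls were DMSO wells for no effect and camptothecin positive control wells for full effect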
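Compounds are pinned in duplicate onto adhered PC3M cells stably expressing GFP-tagged PTB and incubated 16 h at 37 C. Cells are then fixed, nuclei stained with Hoechst, and PNC-positive cells counted.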
IMPase Li inh: qHTS Assay for Identifying the Cell-Membrane Permeable IMPase Inhibitors: Potentiation with Lithium; CHO-M1 cells, IP1 TR-FRET (IP-One), carbachol + lithium; AID 1457, 2008; 210,000 tested, 0.35% active; Potency, µM (doses to about 59.4 µM), without a hit: at the top dose activity, negative = IMPase inhibition, usual class: inhibitors; active = well fitted curve in the direction sought with a large enough effect; inconclusive = small, poorly fitted or top-dose-only effect, or another doubt; inactive = no such curve, though single readings can be large; an effect the other way counts as inactive or inconclusive;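 note: IP1 builds up when IMPase is blocked and the TR-FRET signal falls; potency is the fitted concentration of half-maximal effect; plate controls were basal vehicle for no effect and high inhibitor control for full effect; nearly all actives have a fitted effect of over 50% in size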
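Test compounds were applied to CHO-M1 cells previously cultured for 16–30 h at 2000 per well. A small lithium amount accompanied them; after 30 min at 37C, IP1 was quantified by TR-FRET.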
* = called active by the depositor; [ ] = another dose, or the depositor's remark. Unless noted, calls come from the whole dose curve; as a rule, active = well fitted inhibition curve with a large enough effect (not every such curve was filed as active); inconclusive = small, poorly fitted or top-dose-only effect, or another doubt; inactive = no such curve, though single readings can be large or run the other way. Unless noted, % is set by controls: 0 for no effect and ±100 for the full control effect.

What do the screens show for `O=C(c1cccc(-c2nnc(-c3ccccc3)o2)c1)N1CCCCCC1`?
IMPase cell inh: 3.0; ALDH1A1 block: inconclusive; HPGD block: 8.91µM*; 12-hLO inh: 4.4%; PNC assembly inh: inconclusive; IMPase Li inh: 22.1%[38.3 µM]

How did COc1cc(C2CC(=O)Nc3ccc4ccccc4c32)ccc1OC(=O)C(C)C (stereo not given) do in these assays?
IMPase cell inh: 12.2

What do the screens show for `O=C(NC1CCCCC1)C(c1ccc2ncccc2c1)N(Cc1ccc(F)cc1)C(=O)c1ccc2c(c1)OCCO2` (stereo not given)?
IMPase cell inh: -0.1; ALDH1A1 block: inconclusive; HPGD block: -5.4%; 12-hLO inh: 4.1%; PNC assembly inh: -7.8; IMPase Li inh: 6.9%[38.3 µM]

Results for CC(C)C[C@@H](CC(=O)N[C@H](CC(=O)N[C@@H]1CCNC[C@H]1C(=O)N[C@H](CC(=O)N[C@@H](CCC(=O)O)CC(=O)O)Cc1c[nH]c2ccccc12)C(C)C)NC(=O)[C@@H]1CNCC[C@H]1N ?
ALDH1A1 block: inconclusive; HPGD block: -0.5%; 12-hLO inh: -1.9%; IMPase Li inh: 14.5%

How did CN(C)c1ccc(C(CNS(=O)(=O)c2ccc3ccccc3c2)c2c[nH]c3ccccc23)cc1 (stereo not given) do in these assays?
ALDH1A1 block: -8.8%; HPGD block: -3.7%; 12-hLO inh: -4.6%; PNC assembly inh: inconclusive; IMPase Li inh: -5.7%

What do the screens show for `CC1(CCc2ccccc2)NC(=S)N(c2ccc(Cl)cc2)N1` (stereo not given)?
ALDH1A1 block: 7.08µM*; HPGD block: 1µM*; 12-hLO inh: inconclusive; PNC assembly inh: -5.2; IMPase Li inh: 11.8%

Results for CCCCn1c(O)c(N=NC(=O)c2ccccc2NS(=O)(=O)c2cccs2)c2ccccc21 ?
ALDH1A1 block: 11.2µM*; HPGD block: -12.8%; 12-hLO inh: -2.2%; PNC assembly inh: 48.3; IMPase Li inh: 13.7%

How did O=C(NCc1ccco1)c1cccc(NS(=O)(=O)c2ccccc2F)c1 do in these assays?
ALDH1A1 block: 3.55µM*; HPGD block: -15.4%; 12-hLO inh: 2.8%; PNC assembly inh: -10.1; IMPase Li inh: -0.9%

How did CC(=O)c1ccc(NC(=O)c2ccc(S(=O)(=O)N3CCCC3)cc2)cc1 do in these assays?
IMPase cell inh: 0.8; ALDH1A1 block: inconclusive; HPGD block: -14.2%; 12-hLO inh: -1.6%; PNC assembly inh: 35.0; IMPase Li inh: 23.3%[38.3 µM]

Results for O=C(CSc1nnc(Nc2ccccc2F)s1)Nc1cccc(S(=O)(=O)N2CCCCC2)c1 ?
ALDH1A1 block: 22.4µM*; HPGD block: -10.0%; 12-hLO inh: -4.1%; PNC assembly inh: 13.1; IMPase Li inh: 12.4%

How did NCC1O[C@@H](O[C@H]2C(O)C(O[C@@H]3C(O[C@H]4OC(CO)C(O)C(O)C4N)C(N)CC(N)[C@H]3O)O[C@@H]2CO)C(N)C(O)C1O (stereo not given in full) do in these assays?
ALDH1A1 block: 3.7%; HPGD block: 1.9%; 12-hLO inh: 1.2%; IMPase Li inh: 19.2%

How did O=c1c(/C=N/O)coc2ccc3ccccc3c12 do in these assays?
IMPase cell inh: -13.8; ALDH1A1 block: 11.2µM*; HPGD block: -28.2%; 12-hLO inh: -17.0%; PNC assembly inh: inconclusive; IMPase Li inh: -2.4%[38.3 µM]

What do the screens show for `COc1ccc(OC)c(CN2CCN(C(=O)c3cccs3)CC2)c1`?
IMPase cell inh: 2.0; ALDH1A1 block: -16.2%; HPGD block: -7.1%; 12-hLO inh: -5.1%; PNC assembly inh: -27.5; IMPase Li inh: 7.3%[38.3 µM]

Results for Cc1cc([N+](=O)[O-])ccc1NC(=O)/C=C/c1cccs1 ?
IMPase cell inh: -4.7; ALDH1A1 block: inconclusive; HPGD block: -10.1%; 12-hLO inh: -6.1%; PNC assembly inh: -112.5*; IMPase Li inh: -0.7%

Results for C=CCOC(=O)N[C@H](/C(C(=O)OC)=C(\C)NCc1ccccc1)c1cccc(C(F)(F)F)c1 ?
ALDH1A1 block: -0.2%; HPGD block: -2.9%; IMPase Li inh: 29.7%

How did c1ccc(-n2nnnc2SCc2cn3cccnc3n2)cc1 do in these assays?
IMPase cell inh: 2.4; ALDH1A1 block: inconclusive; HPGD block: inconclusive; 12-hLO inh: 1.7%; PNC assembly inh: -4.2; IMPase Li inh: 3.0%

What do the screens show for `CCCC(=O)Nc1cccc(-c2nc3cc(C)c(C)cc3o2)c1`?
IMPase cell inh: -0.2; ALDH1A1 block: inconclusive; HPGD block: inconclusive; 12-hLO inh: -1.9%; PNC assembly inh: 34.6; IMPase Li inh: 0.7%[38.3 µM]

Results for N#CCCn1c(=O)c(-c2cccs2)nc2cnc(Oc3cccc(Cl)c3)nc21 ?
ALDH1A1 block: inconclusive; HPGD block: inconclusive; 12-hLO inh: -3.5%; IMPase Li inh: inconclusive

What do the screens show for `NNC(=S)Nc1ccccc1Cl`?
ALDH1A1 block: 28.2µM*; IMPase Li inh: 6.4%

What do the screens show for `CCOc1c2ccc(C(=O)NCc3ccco3)cc2nn1CC`?
IMPase cell inh: 11.6; ALDH1A1 block: inconclusive; HPGD block: inconclusive; 12-hLO inh: 0.9%; PNC assembly inh: inconclusive; IMPase Li inh: 2.6%[38.3 µM]

What do the screens show for `CCOc1ccccc1C(=O)NC1CC2CCCC(C1)N2C1CC1` (stereo not given)?
IMPase cell inh: -3.9; ALDH1A1 block: -6.7%; HPGD block: -4.9%; 12-hLO inh: -0.7%; PNC assembly inh: 21.4; IMPase Li inh: 1.9%[38.3 µM]

Results for CCCOc1ccc(-c2nc3ccc(Br)cc3c(=O)o2)cc1 ?
IMPase cell inh: -0.8

How did COCCn1c(SCC(=O)Nc2ccccc2C)nc2c(oc3ccccc32)c1=O do in these assays?
IMPase cell inh: -3.8; ALDH1A1 block: inconclusive; HPGD block: -14.7%; 12-hLO inh: -0.2%; PNC assembly inh: 4.1; IMPase Li inh: -0.3%

How did O=C1CN(C(=O)/C=C/c2ccc(Cl)cc2)c2ccccc2N1 do in these assays?
ALDH1A1 block: -12.1%; IMPase Li inh: 7.6%

Results for C[C@@H](COc1ccc(/C=C\c2ccccc2)cc1)[N+](C)(C)C ?
IMPase cell inh: 22.2; 12-hLO inh: -6.0%

How did COc1ccc(S(=O)(=O)NC(C)C(=O)Nc2cccc(C(C)=O)c2)cc1 (stereo not given) do in these assays?
IMPase cell inh: -0.7; ALDH1A1 block: -12.6%; HPGD block: -10.3%; 12-hLO inh: -2.3%; PNC assembly inh: -111.7*; IMPase Li inh: 36.9%[38.3 µM]

How did S=c1[nH]cc(Cc2ccccc2)s1 do in these assays?
ALDH1A1 block: 10µM*; HPGD block: 20µM*; 12-hLO inh: -3.0%; PNC assembly inh: 46.6; IMPase Li inh: -2.7%
